Experimental data as given in PubChem BioAssay (NCATS).
Inconclusive results are not listed. The source made the active and inactive calls. Calls follow the shape of the full dose curve.

target: Nucleoprotein (Lymphocytic choriomeningitis virus (strain Armstrong)) (UniProt P09992); experiment: qHTS for Inhibitors of the Functional Ribonucleoprotein Complex (vRNP) of Lymphocytic Choriomeningitis Arenaviruses (LCMV): LCMV Primary Screen - GLuc reporter signal (AID 1347086); settings: LCMV minigenome vRNP cell assay, Gaussia luciferase reporter; series mostly up to 57.5 µM; activity change, negative = inhibition: at the top concentration; also: nearly all actives have a fitted effect of over 70% in size
% is scaled to controls: 0 for no effect and ±100 for the full control effect.

Chain of Nucleoprotein (Lymphocytic choriomeningitis virus (strain Armstrong)) (P09992 whole entry, looked up): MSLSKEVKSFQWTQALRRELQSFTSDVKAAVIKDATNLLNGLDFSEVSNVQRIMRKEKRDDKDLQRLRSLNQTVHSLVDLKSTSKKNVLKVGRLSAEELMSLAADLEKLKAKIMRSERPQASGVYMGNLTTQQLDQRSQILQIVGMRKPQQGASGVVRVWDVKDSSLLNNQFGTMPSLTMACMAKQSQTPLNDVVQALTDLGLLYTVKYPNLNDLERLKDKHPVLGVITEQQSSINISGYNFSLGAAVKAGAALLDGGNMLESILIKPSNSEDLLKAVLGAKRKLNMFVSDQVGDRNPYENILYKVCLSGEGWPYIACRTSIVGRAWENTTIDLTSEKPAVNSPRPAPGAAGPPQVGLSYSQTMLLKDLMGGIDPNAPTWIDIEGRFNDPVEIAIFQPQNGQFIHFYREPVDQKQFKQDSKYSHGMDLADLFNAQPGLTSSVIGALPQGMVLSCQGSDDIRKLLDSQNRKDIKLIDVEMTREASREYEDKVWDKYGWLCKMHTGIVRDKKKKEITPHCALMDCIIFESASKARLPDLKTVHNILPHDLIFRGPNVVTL

Structure (SMILES) | activity change, negative = inhibition
CCCC(=O)OCC | 20% [at 115 µM] (inactive)
CC(=O)O[C@]1(C(C)=O)CC[C@@H]2[C@@H]3C[C@H](C)C4=CC(=O)CC[C@]4(C)[C@H]3CC[C@@]21C | 15.1% (inactive)
CO[C@H]1C=CO[C@@]2(C)Oc3c(C)c(O)c4c(O)c(c(C=NN5CCN(C)CC5)c(O)c4c3C2=O)NC(=O)C(C)=CC=C[C@H](C)[C@H](O)[C@@H](C)[C@@H](O)[C@@H](C)[C@H](OC(C)=O)[C@H]1C | 34.5% [at 19.1 µM] (inactive)
CC1(C)C2CC1[C@@](C)(O)[C@H](O)C2 (stereo not given in full) | 7.47% (inactive)
CCCCCCCCCCCCCC/C(C(=O)O)=C(\C)C(=O)O | 7.9% (inactive)
CC/C=C\CCOC(C)OCC (stereo not given) | 12.6% [at 115 µM] (inactive)
CC(C)(O)[C@@H]1CC(=O)[C@]2(C)[C@H](CC[C@@]3(C)[C@H](c4ccoc4)OC(=O)[C@H]4O[C@]432)[C@@]1(C)/C=C\C(=O)O | 23.5% (inactive)
C[C@@H]1CC[C@]2(C(=O)O[C@@H]3O[C@H](CO)[C@@H](O)[C@H](O)[C@H]3O)CC[C@]3(C)C(=CCC4[C@@]5(C)C[C@@H](O)[C@H](O)[C@@](C)(C(=O)O[C@@H]6[C@H](O)C[C@@]7(C)C(CC[C@]8(C)C7CC=C7[C@H]9[C@](C(=O)O[C@@H]%10O[C@H](CO)[C@@H](O)[C@H](O)[C@H]%10O)(CC[C@@H](C)[C@@]9(C)O)CC[C@]78C)[C@@]6(CO)C(=O)O)C5CC[C@]43C)[C@@H]2[C@]1(C)O (stereo not given in full) | -0.646% (inactive)
COC(/C=C(\C)CCC=C(C)C)OC | 17% [at 115 µM] (inactive)
CC(O)[C@H]1CC[C@H]2[C@@H]3CC[C@H]4C[C@@H](O)CC[C@]4(C)[C@H]3C(=O)C[C@]12C (stereo not given in full) | 15.6% (inactive)
CCc1ccc(C=C2SC(=S)NC2=O)cc1 | 4.82% (inactive)
CC1=CC=C(C(C)C)CC1 | 1.41% [at 115 µM] (inactive)
C=C1[C@H]2O[C@H]2[C@@H](OC(C)=O)[C@@]2(C)[C@@H](OC(C)=O)C[C@@H](OC(C)=O)[C@@](C)(O)[C@@H]2[C@@H](OC(C)=O)[C@@]2(O)[C@@H](C)C(=O)O[C@H]2[C@H]1Cl | 16.2% (inactive)
C=C(C)C1CCC(C)(O)CC1 (stereo not given) | 8.81% [at 115 µM] (inactive)
Cc1c[nH]c(C=C2C(=O)Nc3ccccc32)c1CCC(=O)O | 9.09% (inactive)
C[C@]12CC[C@@H](O)CC1=CC(=O)C1C2CC[C@]2(C)C(=O)[C@H](O)CC12 (stereo not given in full) | 26.8% (inactive)
CC1(C)C=Cc2c(c3ccccc3[nH]c2=O)O1 | -11.9% (inactive)
C[C@@H]1CC[C@H]2[C@H](C)[C@H]3CC[C@H]4C5[C@@H](O)CC6=CC(=O)CC[C@]6(C)[C@H]5C[C@H]4C3C(=O)N2C1 (stereo not given in full) | -4.81% (inactive)
O=C1N[C@@H](Cc2c[nH]c3ccccc23)C(=O)N[C@H]1Cc1c[nH]c2ccccc12 | -21.1% (inactive)
CN1CC[C@@]2([C@@]34CCN(C)C3Nc3ccccc34)c3ccccc3NC12 (stereo not given in full) | -1.17% (inactive)

Structure (SMILES) | activity change, negative = inhibition
Cc1cc(Nc2nc(N[C@@H](C)c3ccc(F)cc3)c(C#N)cc2F)n[nH]1 | -23.2% (inactive)
CC(C)(O[C@@H]1O[C@H](CO)[C@@H](O)[C@H](O)[C@H]1O)[C@@H]1CC=C(C(=O)O)CC1 | -0.265% (inactive)
COc1c2ccoc2c(OC[C@@H](OC(C)=O)C(C)(C)O)c2oc(=O)ccc12 | 7.8% (inactive)
S=C(NCc1ccccc1)NCc1ccccc1 | 21.7% (inactive)
C[C@@H]1O[C@@H](O[C@H]2[C@H](O)[C@@H](O)[C@H](Oc3c(-c4ccc(O)c(O)c4)oc4cc(O)cc(O)c4c3=O)O[C@@H]2CO)[C@H](O)[C@H](O)[C@H]1O | 4.28% (inactive)
C=C[C@@H]1CN2CC[C@@H]1C[C@H]2[C@H](O)c1ccnc2ccc(OC)cc12 | -3.09% (inactive)
CCCCCCCCCCCC | 17.6% [at 115 µM] (inactive)
C=CC[C@]12C=C(OC)C(=O)C=C1O[C@@H](c1ccc3c(c1)OCO3)[C@H]2C | -1.94% (inactive)
O=C(O)CCc1ccccc1 | -3.43% [at 115 µM] (inactive)
COc1cc2c(cc1O)CC[n+]1cc3c(OC)c(OC)ccc3cc1-2 | 0.843% (inactive)
COc1ccc2[nH]cc(CCO)c2c1 | 2.18% (inactive)
COC(=O)C(O)C(O)(CCC(C)C)C(=O)OC1C(OC)=CC23CCCN2CCc2cc4c(cc2C13)OCO4 (stereo not given) | -103% (inactive)
O=Cc1cc2ccccc2o1 | 7.11% [at 115 µM] (inactive)
COc1cc(CCc2ccccc2)c(C(=O)O)c(O)c1C/C=C(/C)CCC=C(C)C | 12.3% (inactive)
CC(C)=CCC/C(C)=C/CC/C(C)=C/CCC1(C)CCc2cc(O)ccc2O1 (stereo not given) | -1.18% (inactive)
CC(Cc1c[nH]c2ccccc12)C(=O)O (stereo not given) | 5.65% (inactive)
O=C(CO)c1c[nH]c2ccccc12 | -11.8% (inactive)
CC(C)(O[C@@H]1O[C@H](CO)[C@@H](O)[C@H](O)[C@H]1O)[C@H]1Cc2cc3ccc(=O)oc3cc2O1 | 19.3% (inactive)
COc1cc2c(cc1CC=C(C)C)C(=O)C[C@@H](c1ccc(O)cc1)O2 | -26.4% (inactive)
COc1c(C(=O)/C=C/c2ccccc2)ccc2c1C=CC(C)(C)O2 | -21.3% (inactive)
